# A selection: hits, their analogues and other compounds. The true share with any hit is near 5.1%.
# GRIN3A LBD mod – NR3A (human) ligand-binding domain modulation; NR3A LBD differential scanning fluorimetry, Tm shift; 0% = protein alone, 100% = glycine-bound protein; Tm shift relative to glycine control, % at 25 µM; actives 2.5% (n = 340,000); AID 1259313;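 active means melting temperature shift of at least 10% of the positive control shift, at one fixed dose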
# TMEM16A act – mouse TMEM16A channel activation, primary screen. HEK293 TMEM16A/YFP-H148Q/I152L, iodide quench fluorescence; hits give low values. actives 0.3% (n = 340,000). Q8BHY3. AID 623877. B-score at 10 µM;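 active means fluorescence-ratio B-score plate-corrected deviation score at least 3 library SD below zero, with starting fluorescence score within 5 deviations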;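 further: channel opened by trigger with iodide after compound preincubation; score built on the fluorescence ratio of max minus min over baseline; more negative score means more quench and so TMEM16A activation or potentiation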
# Target sequence (Q8BHY3 whole entry, looked up): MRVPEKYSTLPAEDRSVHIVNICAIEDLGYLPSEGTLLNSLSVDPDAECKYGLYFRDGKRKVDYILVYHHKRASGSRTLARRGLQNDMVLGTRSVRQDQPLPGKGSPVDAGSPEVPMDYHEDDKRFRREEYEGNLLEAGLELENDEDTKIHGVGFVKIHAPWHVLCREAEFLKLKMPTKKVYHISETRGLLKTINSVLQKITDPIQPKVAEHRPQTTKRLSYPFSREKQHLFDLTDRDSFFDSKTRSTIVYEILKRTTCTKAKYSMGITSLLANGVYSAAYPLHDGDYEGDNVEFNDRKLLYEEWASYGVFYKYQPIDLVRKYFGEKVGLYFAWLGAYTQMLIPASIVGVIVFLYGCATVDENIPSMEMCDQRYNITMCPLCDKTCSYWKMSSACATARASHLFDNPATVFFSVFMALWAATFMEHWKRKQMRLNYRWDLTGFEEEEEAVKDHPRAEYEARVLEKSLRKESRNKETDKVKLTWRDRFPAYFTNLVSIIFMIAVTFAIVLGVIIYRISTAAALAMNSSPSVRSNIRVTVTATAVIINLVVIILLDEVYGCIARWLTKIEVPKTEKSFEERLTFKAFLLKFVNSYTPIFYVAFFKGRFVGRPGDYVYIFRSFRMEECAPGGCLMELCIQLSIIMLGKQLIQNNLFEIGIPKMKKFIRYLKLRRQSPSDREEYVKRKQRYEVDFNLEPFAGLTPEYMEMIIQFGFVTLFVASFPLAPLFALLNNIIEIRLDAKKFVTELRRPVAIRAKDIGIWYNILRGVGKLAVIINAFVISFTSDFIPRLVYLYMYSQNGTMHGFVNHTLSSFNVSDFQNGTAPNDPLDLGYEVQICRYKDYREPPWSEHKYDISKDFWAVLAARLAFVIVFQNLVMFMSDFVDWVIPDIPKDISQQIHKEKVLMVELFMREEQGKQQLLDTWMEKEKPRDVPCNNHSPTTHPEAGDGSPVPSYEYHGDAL
# CRFR2-BP antag – CRF-BP/CRF-R2 complex antagonism; HEK293 CRF-R2/CRF-BP, CRF-induced calcium fluorescence; actives 0.59% (n = 350,000); inhibition, % at 11.8 µM;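 active means inhibition of the ligand-induced calcium signal above about 50% at the single tested concentration, limit read from the data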
# CRFR2-BP ag – CRF-BP/CRF-R2 complex agonism. activation, % at 13.2 µM. actives 0.46% (n = 350,000). HEK293 CRF-R2/CRF-BP, calcium dye fluorescence (FLIPR); percent of saturating CRF peptide response;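 active means activation of at least 50%, plus an integration ratio under a set limit after plate pattern correction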;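 further: plate controls were neutral control wells without compound for no effect and CRF at EC100 for full effect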
# ANO1 block – mouse TMEM16A channel inhibition, primary screen; normalized B-score (activity score, 25-100; higher = stronger inhibition) at 10 µM; Q8BHY3; actives 1.2% (n = 310,000); HEK293 TMEM16A/YFP iodide influx fluorescence, ionomycin;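 active means ratio plate-corrected score three or more library SD toward inhibition, starting fluorescence score within five deviations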;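 further: score derived from kinetic fluorescence span divided by baseline fluorescence per well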
# MPTP block – blocks calcium-induced mitochondrial swelling | isolated mouse mitochondria, Ca2+ swelling absorbance, 30 min | inhibition, % at 10 µM | actives 1.4% (n = 360,000);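 active means inhibition of 50% or more, scaled per plate between neutral and stimulator controls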;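 further: 0% = DMSO wells given calcium and 100% = 1 mM EGTA wells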
# MPTP counter – mitochondrial membrane potential, counter-screen; shares compounds with MPTP block; isolated mitochondria, Rhodamine 123 fluorescence; inhibition, % at 10 µM; actives 78% (n = 5,000); in the data active means inhibition above about 22%;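 further: 0% = DMSO vehicle and 100% = positive control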
# MPTP swell DR – dose response confirmation of mitochondrial permeability transition pore inhibitors | isolated mitochondria swelling, absorbance | AID 651561 | IC50, µM | shares compounds with MPTP block | actives 58% (n = 780); in the data active means IC50 below about 20 µM
# MPTP cs DR – active in counter-screen for permeability transition pore inhibitors | shares compounds with MPTP block | isolated mitochondria counterscreen, fluorescence read-out | IC50, µM | actives 49% (n = 780); in the data active means IC50 below about 80 µM
# * marks the source's active call; other numbers are inactive results; i = inactive; / = no result given.
SMILES,GRIN3A LBD mod,TMEM16A act,CRFR2-BP antag,CRFR2-BP ag,ANO1 block,MPTP block,MPTP counter,others
CCCC(=O)Nc1c(C)n[nH]c1C,1,i,-2,2,i,0,/,
COCCN1C(=O)COc2ccccc2C1C(=O)NC1CCCCC1 (stereo unspecified),/,/,/,/,/,1,/,
CCC(C)Sc1ccc([C@H]2N[C@@](C)(C(=O)OC)[C@H]3C(=O)N(CC)C(=O)[C@@H]23)cc1OC (stereo partly specified),0,i,5,-1,/,0,/,
O=S(=O)(Nc1cccc(S(=O)(=O)N2CCOCC2)c1)c1cccs1,2,i,20,-1,i,0,/,
O=C(CSc1ncnc2c1cnn2-c1ccccc1)Nc1ccc2c(c1)OCO2,1,i,45,0,i,67*,9,MPTP swell DR=5.2*;MPTP cs DR=6.4*
COc1ccc(CNCCc2ccc(Cl)cc2)cc1OCc1ccccc1,1,i,-38,6,100*,86*,84*,
Cc1cccc(C)c1OCC(O)Cn1c2ccccc2c2ccccc21 (stereo unspecified),9,i,-58,4,i,14,/,
Cc1ccccc1OCc1nc2c3c(ncn2n1)-c1ccccc1CC31CCCC1,3,i,7,-1,i,69*,1,MPTP swell DR=13*;MPTP cs DR=>80
Clc1cccc(Cl)c1CON/C=N/c1ncnc2sccc12,-34,i,33,-1,i,69*,41*,
Cc1ccc2c(c1)/C(=N/N1C(=O)c3ccccc3C1=O)C(=O)N2,2,i,31,-2,i,1,/,
Cc1[nH]c2ccccc2c1C(=O)COC(=O)c1nccnc1N,0,i,4,0,/,-1,/,
CCCCOc1ccc(S(=O)(=O)NC(=O)C2(C)CCN2C(=O)c2cccc(F)c2)cc1 (stereo unspecified),/,/,/,/,/,2,/,
CCOC(=O)/C(C(=O)Nc1ccc(Br)cc1)=C1/NC(C)(C)Cc2ccccc21,-20,i,-1,1,i,101*,89*,
Cc1[nH]c2ccc(C(=O)OC(C)C(=O)NCc3ccccc3)cc2c1C (stereo unspecified),-3,i,23,-3,i,-2,/,
CC(C)COc1ccc(S(=O)(=O)NNC(=O)c2cc3ccccc3o2)cc1,-20,i,-33,5,i,60*,50*,
CCN1C[C@@H]2[C@@H]3C(=O)N(Cc4ccccc4)C(=O)[C@@H]3[C@](C)(C1=O)N2C(=O)c1ccc(C(F)(F)F)cc1,1,i,-1,-3,/,0,/,
CC(C)n1c(SCC(=O)NC2CC2)nnc1C1CC1,-1,i,2,0,i,0,/,
Cc1cccc(/C=N\NC(=O)c2ccc(Cl)cc2)c1O,10*,i,-16,1,i,74*,80*,
CSc1nc(N)nc2c1ncn2CC(=O)N1CCN(Cc2c(C)cc(C)cc2C)CC1,0,/,9,1,/,86*,77*,
CNCCCOc1ccc(Cl)cc1C(C)(C)C,0,i,-24,1,i,91*,-12,MPTP swell DR=5.1*;MPTP cs DR=>80
CCCn1nc([N+](=O)[O-])c(C(C#N)c2nc3ccccc3o2)c(Cl)c1=O (stereo unspecified),8,i,74*,3,100*,101*,50*,
CSCc1ccc(C(=O)OCc2nc3ccccc3s2)o1,1,i,7,-1,/,-3,/,
CC1(C)CC(=O)C2=C(C1)c1c(ccc3ccccc13)NC2c1cc([N+](=O)[O-])cc([N+](=O)[O-])c1O (stereo unspecified),5,i,78*,-1,i,73*,57*,
CC(c1ccccc1)N1C(=O)/C(=C/c2ccncc2)SC1=S (stereo unspecified),7,i,-19,5,i,70*,29*,
CC1(C)CC(N=Cc2c(O)n(Cc3ccc4c(c3)OCO4)c(=O)c3ccccc23)CC(C)(C)N1,0,i,-15,0,i,53*,-22,MPTP swell DR=4.9*;MPTP cs DR=>80
SMILES,GRIN3A LBD mod,TMEM16A act,CRFR2-BP antag,CRFR2-BP ag,ANO1 block,MPTP block,MPTP counter,others
CCN(CC)CCN1C(=O)c2ccccc2NC1c1ccc(F)cc1 (stereo unspecified),-2,i,-18,-3,i,-2,/,
N=c1n(CCN2CCCCC2)c2ccccc2n1CC(O)COc1ccccc1 (stereo unspecified),-5,i,19,-1,i,98*,12,MPTP swell DR=18*;MPTP cs DR=68*
CCN(CC)S(=O)(=O)c1ccc(NS(=O)(=O)c2ccc(C)c(C)c2)cc1,-8,i,-7,-1,i,7,/,
COc1ccc(CN2C(=O)CS/C2=N/N=C/c2ccccc2)cc1,-1,i,11,3,i,67*,65*,
O=C(Nc1cc(S(=O)(=O)Nc2ccccc2Cl)ccc1O)c1ccc(F)cc1F,-9,i,22,24,/,59*,68*,
CC1=NN(c2ccc(Cl)cc2)C(=O)C1C(c1ccccc1O)c1c(C)[nH]n(-c2ccc(Cl)cc2)c1=O (stereo unspecified),255*,i,-24,8,i,88*,24*,
Nc1c(N(Cc2ccccc2)C(=O)COc2ccc([N+](=O)[O-])cc2)c(=O)[nH]c(=O)n1Cc1ccccc1,-1,i,2,0,/,1,/,
Cc1ccc(NC(=O)COC(=O)C2(c3ccc(Cl)cc3)CCCC2)cc1,2,i,-94,10,i,78*,82*,
COc1cc(OC)cc(C(=O)NC(=S)NNC(=O)[C@H]2C[C@@H]2c2ccccc2)c1,-10,i,-52,163*,100*,82*,-2,
OC(CN1CCN(c2cccc(Cl)c2)CC1)c1ccccc1 (stereo unspecified),-1,i,-1,-2,i,0,/,
CN(C)C(=O)c1ccc(NC(=O)c2ccccc2SCC(=O)N2CCCC2)cc1,4,i,0,-1,/,0,/,
CCCn1c(=S)[nH]c2cc(C(=O)N3CCc4ccccc43)ccc2c1=O,-3,i,-24,-1,i,60*,48*,
COc1cccc(/C=N/Nc2cc(Cl)nc(C)n2)c1O,-1,i,12,0,i,-2,/,
CC(Sc1nc(N)cc(=O)[nH]1)C(=O)Nc1sc2c(c1C#N)CCCC2 (stereo unspecified),-2,i,-7,-4,i,76*,94*,
O=S(=O)(NCC1CCCO1)c1ccc(Cl)c2ccccc12 (stereo unspecified),/,/,25,5,/,-2,/,
Cc1cc(C(C#N)c2ccc(Cl)cc2)c(Cl)cc1NC(=O)c1cc(I)cc(I)c1O (stereo unspecified),4,i,58*,32,100*,100*,20,

# From PubChem BioAssay
